In publication PMC7862700, “An all-to-all approach to the identification of sequence-specific readers for epigenetic DNA modifications on cytosine” one finds binding signal data, which are given here for one sequence.

Test in all cases: DAPPL (digital affinity profiling via proximity ligation, sequencing); 10 mM Tris-HCl pH 7.5, 50 mM NaCl, 1 mM DTT, 4% glycerol, room temperature, 30 min; GST-TFs on glutathione beads, 16-mer random dsDNA library, 0.1% formaldehyde crosslink after washing; high values mean tight binding
One experiment has as its target T1, FEV (Homo sapiens, UniProt Q99581 1-238).
T1 sequence: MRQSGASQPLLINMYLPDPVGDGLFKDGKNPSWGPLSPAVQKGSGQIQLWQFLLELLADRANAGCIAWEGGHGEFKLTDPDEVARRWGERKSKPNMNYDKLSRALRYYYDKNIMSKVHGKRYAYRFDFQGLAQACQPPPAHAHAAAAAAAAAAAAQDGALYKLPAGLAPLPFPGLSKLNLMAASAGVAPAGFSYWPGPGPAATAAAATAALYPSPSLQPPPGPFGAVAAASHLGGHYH
The conditions noted are these: protein: recombinant; tags: N-terminal GST; dsDNA, one strand shown. The method, boiled down:
(§1)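 Human transcription factors carrying a GST fusion were produced in yeast, bound to glutathione beads, tagged with DNA barcodes and pooled together with a tag-only sample. Each pool was held with 200 nmole of a random double-stranded 16-mer DNA library in Tris/NaCl/DTT/glycerol buffer for 30 min at room temperature, then washed, crosslinked in 0.1% formaldehyde, proximity-ligated with BsaI/T4 ligase (1 h, 37 °C), PCR-amplified and sequenced on an Illumina NextSeq500. Binding signal is the read frequency of each hexamer for a given factor divided by its frequency in the tag-only sample.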

The target in the next experiment is ETV5 (Homo sapiens, UniProt P41161 1-510). Particulars: protein: recombinant; tags: N-terminal GST; dsDNA, one strand shown. Put shortly:
as §1

A further experiment has as its target HSF1 (Homo sapiens, UniProt Q00613 1-529). The conditions noted are these: protein: recombinant; tags: N-terminal GST; chain copies: 3; dsDNA, one strand shown. The method, boiled down:
as §1

The target in a further experiment is T2, SPIC (Homo sapiens, UniProt Q8N5J4 1-248).
T2 sequence: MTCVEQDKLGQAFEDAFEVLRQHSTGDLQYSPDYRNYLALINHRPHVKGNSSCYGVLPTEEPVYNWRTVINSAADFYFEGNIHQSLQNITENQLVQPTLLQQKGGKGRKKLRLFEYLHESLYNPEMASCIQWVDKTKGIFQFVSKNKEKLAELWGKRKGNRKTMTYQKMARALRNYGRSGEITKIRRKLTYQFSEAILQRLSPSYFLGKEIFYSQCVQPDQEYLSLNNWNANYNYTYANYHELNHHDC
The conditions noted are these: protein: recombinant; tags: N-terminal GST; dsDNA, one strand shown. The method, boiled down:
as §1

The target in another experiment is ELF4 (Homo sapiens, UniProt Q99607 1-663). Particulars: protein: recombinant; tags: N-terminal GST; dsDNA, one strand shown. Put shortly:
as §1

A further experiment addresses T3, ELK4 (Homo sapiens, UniProt P28324-2 1-405).
T3 sequence: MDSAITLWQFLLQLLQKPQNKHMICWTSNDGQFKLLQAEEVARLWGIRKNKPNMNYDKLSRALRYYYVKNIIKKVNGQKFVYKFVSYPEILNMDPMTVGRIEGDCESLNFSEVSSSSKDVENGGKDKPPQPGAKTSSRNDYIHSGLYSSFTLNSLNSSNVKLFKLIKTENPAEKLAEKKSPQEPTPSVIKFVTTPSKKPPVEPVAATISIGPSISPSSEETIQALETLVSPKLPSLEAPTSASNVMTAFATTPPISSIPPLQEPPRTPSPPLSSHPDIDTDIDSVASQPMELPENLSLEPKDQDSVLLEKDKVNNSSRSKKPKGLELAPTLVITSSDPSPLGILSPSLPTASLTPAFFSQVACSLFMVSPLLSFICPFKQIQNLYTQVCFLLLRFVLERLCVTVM
The conditions noted are these: protein: recombinant; tags: N-terminal GST; dsDNA, one strand shown. The method, boiled down: as §1

The target in the next experiment is T4, ETV2 (Homo sapiens, UniProt O00321 1-342).
T4 sequence: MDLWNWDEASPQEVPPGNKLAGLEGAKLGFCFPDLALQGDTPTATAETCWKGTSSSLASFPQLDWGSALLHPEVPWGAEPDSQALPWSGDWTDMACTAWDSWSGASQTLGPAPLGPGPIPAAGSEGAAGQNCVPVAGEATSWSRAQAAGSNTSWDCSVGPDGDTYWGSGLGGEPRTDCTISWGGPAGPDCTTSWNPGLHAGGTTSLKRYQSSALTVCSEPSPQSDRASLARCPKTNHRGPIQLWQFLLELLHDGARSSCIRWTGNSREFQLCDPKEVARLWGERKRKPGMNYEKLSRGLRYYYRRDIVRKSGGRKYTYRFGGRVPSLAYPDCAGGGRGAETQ
Particulars: protein: recombinant; tags: N-terminal GST; dsDNA, one strand shown. Put shortly: as §1

The target of the next experiment is T5, ELF3 (Homo sapiens, UniProt P78545 1-371).
T5 sequence: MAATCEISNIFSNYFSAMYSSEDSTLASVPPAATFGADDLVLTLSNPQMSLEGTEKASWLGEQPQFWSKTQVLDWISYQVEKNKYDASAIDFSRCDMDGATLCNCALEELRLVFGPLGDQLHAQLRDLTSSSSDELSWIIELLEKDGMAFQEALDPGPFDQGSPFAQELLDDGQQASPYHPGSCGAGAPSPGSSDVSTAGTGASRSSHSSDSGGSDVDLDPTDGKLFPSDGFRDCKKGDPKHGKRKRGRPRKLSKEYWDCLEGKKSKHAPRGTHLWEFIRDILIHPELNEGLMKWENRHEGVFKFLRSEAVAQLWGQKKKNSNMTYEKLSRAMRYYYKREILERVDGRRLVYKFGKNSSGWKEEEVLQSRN
Particulars: protein: recombinant; tags: N-terminal GST; dsDNA, one strand shown. The method, boiled down: as §1

A further experiment addresses CRX (Homo sapiens, UniProt O43186 1-299). Particulars: protein: recombinant; tags: N-terminal GST; dsDNA, one strand shown. The method, boiled down: as §1
Another experiment addresses ETV1 (Homo sapiens, UniProt P50549 1-477). The conditions noted are these: protein: recombinant; tags: N-terminal GST; dsDNA, one strand shown. The method, boiled down: as §1
A further experiment addresses T6, ERF (Homo sapiens, UniProt P50548 1-548).
T6 sequence: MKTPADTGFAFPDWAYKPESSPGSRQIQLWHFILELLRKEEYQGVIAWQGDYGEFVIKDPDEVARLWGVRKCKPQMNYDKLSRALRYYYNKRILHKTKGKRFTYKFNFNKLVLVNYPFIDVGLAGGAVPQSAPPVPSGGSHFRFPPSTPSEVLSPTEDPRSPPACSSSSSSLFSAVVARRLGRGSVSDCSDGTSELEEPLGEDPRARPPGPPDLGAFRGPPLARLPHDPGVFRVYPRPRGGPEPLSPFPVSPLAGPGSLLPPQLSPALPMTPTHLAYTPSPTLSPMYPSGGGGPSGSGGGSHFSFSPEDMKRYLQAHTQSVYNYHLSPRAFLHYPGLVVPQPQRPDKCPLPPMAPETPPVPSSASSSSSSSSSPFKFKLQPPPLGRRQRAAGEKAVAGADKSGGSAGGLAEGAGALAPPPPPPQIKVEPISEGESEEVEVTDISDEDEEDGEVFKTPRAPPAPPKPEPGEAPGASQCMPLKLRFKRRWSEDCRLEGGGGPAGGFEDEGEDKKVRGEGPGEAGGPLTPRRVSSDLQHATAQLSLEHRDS
The conditions noted are these: protein: recombinant; tags: N-terminal GST; dsDNA, one strand shown. The method, boiled down:
as §1

In a further experiment the target is T7, ETV3L (Homo sapiens, UniProt Q6ZN32 1-361).
T7 sequence: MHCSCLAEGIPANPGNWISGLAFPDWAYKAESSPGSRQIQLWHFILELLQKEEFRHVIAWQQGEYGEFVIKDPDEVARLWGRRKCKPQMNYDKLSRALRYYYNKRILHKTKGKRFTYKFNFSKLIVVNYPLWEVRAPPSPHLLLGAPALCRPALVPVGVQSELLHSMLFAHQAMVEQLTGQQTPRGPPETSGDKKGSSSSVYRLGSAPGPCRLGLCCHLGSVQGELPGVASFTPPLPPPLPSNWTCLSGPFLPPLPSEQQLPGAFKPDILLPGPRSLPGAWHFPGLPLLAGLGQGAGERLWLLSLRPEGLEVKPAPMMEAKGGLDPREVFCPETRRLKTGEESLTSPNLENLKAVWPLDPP
The conditions noted are these: protein: recombinant; tags: N-terminal GST; dsDNA, one strand shown. Put shortly: as §1

In the next experiment the target is T8, ETS2 (Homo sapiens, UniProt P15036 1-469).
T8 sequence: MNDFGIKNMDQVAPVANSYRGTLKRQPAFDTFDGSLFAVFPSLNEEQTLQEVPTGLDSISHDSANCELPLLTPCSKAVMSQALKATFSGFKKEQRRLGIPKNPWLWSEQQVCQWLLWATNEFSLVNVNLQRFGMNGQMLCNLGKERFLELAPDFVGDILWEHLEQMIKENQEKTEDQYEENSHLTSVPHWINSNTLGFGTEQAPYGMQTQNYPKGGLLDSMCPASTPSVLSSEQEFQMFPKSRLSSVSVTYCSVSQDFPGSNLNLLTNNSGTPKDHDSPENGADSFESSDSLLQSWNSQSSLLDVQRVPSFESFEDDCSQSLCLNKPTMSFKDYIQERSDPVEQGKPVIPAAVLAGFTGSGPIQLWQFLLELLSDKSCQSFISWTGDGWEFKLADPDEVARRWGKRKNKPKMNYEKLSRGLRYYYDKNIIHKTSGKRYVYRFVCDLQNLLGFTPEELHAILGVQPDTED
The conditions noted are these: protein: recombinant; tags: N-terminal GST; dsDNA, one strand shown. Put shortly: as §1

In the next experiment the target is T9, SPDEF (Homo sapiens, UniProt O95238 1-335).
T9 sequence: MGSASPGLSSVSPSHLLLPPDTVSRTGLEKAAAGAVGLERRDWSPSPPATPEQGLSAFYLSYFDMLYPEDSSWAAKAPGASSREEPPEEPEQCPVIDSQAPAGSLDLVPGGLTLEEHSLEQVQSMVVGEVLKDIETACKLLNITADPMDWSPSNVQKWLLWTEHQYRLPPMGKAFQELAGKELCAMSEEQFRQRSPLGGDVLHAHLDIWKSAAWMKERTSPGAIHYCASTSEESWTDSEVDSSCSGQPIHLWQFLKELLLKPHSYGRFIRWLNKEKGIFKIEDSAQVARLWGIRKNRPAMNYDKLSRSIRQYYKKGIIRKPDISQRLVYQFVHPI
The conditions noted are these: protein: recombinant; tags: N-terminal GST; dsDNA, one strand shown. Put shortly:
as §1

Another experiment concerns the target T10, ETV7 (Homo sapiens, UniProt Q9Y603 1-341).
T10 sequence: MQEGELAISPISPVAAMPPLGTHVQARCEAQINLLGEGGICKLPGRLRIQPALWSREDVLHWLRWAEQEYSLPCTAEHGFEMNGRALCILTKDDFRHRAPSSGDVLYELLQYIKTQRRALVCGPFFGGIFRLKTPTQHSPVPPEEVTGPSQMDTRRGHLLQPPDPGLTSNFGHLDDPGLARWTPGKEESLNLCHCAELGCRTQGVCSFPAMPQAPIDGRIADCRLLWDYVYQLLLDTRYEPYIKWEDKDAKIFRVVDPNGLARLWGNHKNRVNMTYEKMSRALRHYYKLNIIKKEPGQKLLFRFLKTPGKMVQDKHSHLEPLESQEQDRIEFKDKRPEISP
The conditions noted are these: protein: recombinant; tags: N-terminal GST; dsDNA, one strand shown. Put shortly: as §1

In another experiment the target is T11, ELF5 (Homo sapiens, UniProt Q9UKW6-2 1-255).
T11 sequence: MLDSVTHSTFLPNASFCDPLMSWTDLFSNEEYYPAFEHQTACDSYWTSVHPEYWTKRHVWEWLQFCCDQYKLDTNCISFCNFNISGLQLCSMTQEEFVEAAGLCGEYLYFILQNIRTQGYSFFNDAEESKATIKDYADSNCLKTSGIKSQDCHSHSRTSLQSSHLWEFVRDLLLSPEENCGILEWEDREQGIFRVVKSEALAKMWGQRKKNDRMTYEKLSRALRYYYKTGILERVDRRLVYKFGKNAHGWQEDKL
Particulars: protein: recombinant; tags: N-terminal GST; dsDNA, one strand shown. The method, boiled down: as §1

Another experiment concerns the target T12, ETV3 (Homo sapiens, UniProt P41162-2 1-143).
T12 sequence: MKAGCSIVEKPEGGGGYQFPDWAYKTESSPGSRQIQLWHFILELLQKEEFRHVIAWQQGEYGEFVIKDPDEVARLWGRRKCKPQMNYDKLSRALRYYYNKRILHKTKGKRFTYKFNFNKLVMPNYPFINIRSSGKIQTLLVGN
The conditions noted are these: protein: recombinant; tags: N-terminal GST; dsDNA, one strand shown. Put shortly: as §1

The next experiment deals with ETV6 (Homo sapiens, UniProt P41212 1-452). The conditions noted are these: protein: recombinant; tags: N-terminal GST; dsDNA, one strand shown. Put shortly:
as §1

Sequence of ETV5 (P41161 whole entry): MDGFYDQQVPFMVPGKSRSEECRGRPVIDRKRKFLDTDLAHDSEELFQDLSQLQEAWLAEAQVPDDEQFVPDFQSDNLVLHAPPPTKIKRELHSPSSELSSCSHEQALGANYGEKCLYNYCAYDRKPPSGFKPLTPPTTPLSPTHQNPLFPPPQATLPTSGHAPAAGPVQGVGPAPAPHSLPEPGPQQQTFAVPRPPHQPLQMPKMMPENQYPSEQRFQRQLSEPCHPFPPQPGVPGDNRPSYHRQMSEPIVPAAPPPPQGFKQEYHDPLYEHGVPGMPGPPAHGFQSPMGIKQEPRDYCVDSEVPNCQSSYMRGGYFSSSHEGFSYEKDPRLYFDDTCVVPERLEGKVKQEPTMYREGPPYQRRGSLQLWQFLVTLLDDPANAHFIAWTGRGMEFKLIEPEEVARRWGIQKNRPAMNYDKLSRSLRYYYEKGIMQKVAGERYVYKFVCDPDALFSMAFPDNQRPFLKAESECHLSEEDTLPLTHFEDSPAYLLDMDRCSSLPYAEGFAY
Sequence of HSF1 (Q00613 whole entry): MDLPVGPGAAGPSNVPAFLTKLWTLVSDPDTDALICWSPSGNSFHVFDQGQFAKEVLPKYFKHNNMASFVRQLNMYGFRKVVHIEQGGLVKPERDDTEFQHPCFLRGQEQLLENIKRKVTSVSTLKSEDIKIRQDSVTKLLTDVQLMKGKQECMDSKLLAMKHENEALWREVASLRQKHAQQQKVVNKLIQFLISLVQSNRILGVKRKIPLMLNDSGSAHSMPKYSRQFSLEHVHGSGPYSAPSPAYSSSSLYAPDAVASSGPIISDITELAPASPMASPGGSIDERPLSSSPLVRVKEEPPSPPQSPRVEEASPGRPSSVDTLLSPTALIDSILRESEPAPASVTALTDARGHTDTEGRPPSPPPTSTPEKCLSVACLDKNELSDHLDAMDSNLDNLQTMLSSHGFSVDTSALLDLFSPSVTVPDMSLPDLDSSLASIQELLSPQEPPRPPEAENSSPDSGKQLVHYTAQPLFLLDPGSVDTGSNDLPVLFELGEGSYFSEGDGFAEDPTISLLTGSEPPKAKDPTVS
Sequence of ETV6 (P41212 whole entry): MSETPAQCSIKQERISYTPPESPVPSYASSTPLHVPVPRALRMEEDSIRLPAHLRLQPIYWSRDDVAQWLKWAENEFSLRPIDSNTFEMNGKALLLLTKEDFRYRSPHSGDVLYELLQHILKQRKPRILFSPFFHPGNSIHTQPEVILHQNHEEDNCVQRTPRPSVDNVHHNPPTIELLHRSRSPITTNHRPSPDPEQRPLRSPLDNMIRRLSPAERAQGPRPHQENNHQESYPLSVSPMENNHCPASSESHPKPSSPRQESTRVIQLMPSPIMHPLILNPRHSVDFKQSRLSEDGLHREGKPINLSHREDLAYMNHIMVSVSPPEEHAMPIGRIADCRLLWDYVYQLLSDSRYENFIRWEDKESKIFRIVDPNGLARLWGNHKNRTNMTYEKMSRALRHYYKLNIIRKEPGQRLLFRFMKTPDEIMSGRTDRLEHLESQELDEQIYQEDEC
Sequence of ETV1 (P50549 whole entry): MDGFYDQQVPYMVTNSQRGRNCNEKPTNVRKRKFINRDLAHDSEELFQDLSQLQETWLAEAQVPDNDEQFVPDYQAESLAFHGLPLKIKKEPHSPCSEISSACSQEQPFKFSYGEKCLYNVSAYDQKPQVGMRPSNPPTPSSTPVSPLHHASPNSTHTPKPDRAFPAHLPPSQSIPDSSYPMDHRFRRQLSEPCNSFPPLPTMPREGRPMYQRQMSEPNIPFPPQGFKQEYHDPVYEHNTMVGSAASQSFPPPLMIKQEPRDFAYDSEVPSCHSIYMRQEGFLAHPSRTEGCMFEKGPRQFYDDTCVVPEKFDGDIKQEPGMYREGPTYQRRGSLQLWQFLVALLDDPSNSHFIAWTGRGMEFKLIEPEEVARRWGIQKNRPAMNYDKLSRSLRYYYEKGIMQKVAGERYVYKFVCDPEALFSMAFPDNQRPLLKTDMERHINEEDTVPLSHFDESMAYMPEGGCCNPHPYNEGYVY
Sequence of ELF4 (Q99607 whole entry): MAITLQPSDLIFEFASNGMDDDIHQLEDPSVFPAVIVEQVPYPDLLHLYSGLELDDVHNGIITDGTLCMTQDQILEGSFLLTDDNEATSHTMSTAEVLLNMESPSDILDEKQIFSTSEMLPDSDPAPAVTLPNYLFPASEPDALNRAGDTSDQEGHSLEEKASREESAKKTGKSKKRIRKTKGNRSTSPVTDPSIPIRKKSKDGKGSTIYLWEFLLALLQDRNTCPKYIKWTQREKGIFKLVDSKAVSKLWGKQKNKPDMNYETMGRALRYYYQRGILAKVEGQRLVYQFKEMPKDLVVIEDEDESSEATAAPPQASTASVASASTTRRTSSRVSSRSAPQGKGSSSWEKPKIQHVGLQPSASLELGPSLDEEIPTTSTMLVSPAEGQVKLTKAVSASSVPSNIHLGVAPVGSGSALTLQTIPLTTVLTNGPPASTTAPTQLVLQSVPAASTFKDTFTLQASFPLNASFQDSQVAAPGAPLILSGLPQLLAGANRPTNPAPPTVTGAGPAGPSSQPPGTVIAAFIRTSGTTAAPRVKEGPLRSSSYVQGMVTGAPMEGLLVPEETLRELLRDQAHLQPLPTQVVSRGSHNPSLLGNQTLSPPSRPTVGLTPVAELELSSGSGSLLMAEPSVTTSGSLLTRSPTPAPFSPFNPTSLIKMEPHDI
Sequence of CRX (O43186 whole entry): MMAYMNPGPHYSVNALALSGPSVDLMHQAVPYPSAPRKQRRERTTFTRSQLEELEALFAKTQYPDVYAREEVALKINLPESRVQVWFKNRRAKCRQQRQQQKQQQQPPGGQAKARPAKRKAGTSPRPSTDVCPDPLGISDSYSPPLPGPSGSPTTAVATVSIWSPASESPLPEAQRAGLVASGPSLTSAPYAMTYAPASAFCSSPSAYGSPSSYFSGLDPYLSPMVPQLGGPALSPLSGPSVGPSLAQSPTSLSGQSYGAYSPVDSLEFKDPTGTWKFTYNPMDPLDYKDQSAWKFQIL

As for TAGTTT, the binding signal in the experiment with FEV is 1.09 fold enrichment (6-mer frequency, TF over GST control); with ETV5, 1.18 fold enrichment (6-mer frequency, TF over GST control); with HSF1 it was 1.27 fold enrichment (6-mer frequency, TF over GST control); in the experiment with SPIC, 1.21 fold enrichment (6-mer frequency, TF over GST control); with ELF4, 1.21 fold enrichment (6-mer frequency, TF over GST control); in the experiment with ELK4, 1.4 fold enrichment (6-mer frequency, TF over GST control). The binding signal in the experiment with ETV2 was 1.17 fold enrichment (6-mer frequency, TF over GST control); with ELF3, 1.34 fold enrichment (6-mer frequency, TF over GST control); in the experiment with CRX it was 1.3 fold enrichment (6-mer frequency, TF over GST control); with ETV1, 1.24 fold enrichment (6-mer frequency, TF over GST control); with ERF, 1.36 fold enrichment (6-mer frequency, TF over GST control); in the experiment with ETV3L, 1.31 fold enrichment (6-mer frequency, TF over GST control). Further, the binding signal with ETS2 is 1.19 fold enrichment (6-mer frequency, TF over GST control); with SPDEF it was 1.16 fold enrichment (6-mer frequency, TF over GST control); with ETV7 it was 1.19 fold enrichment (6-mer frequency, TF over GST control); in the experiment with ELF5, 1.18 fold enrichment (6-mer frequency, TF over GST control); with ETV3 it was 1.32 fold enrichment (6-mer frequency, TF over GST control); in the experiment with ETV6, 1.23 fold enrichment (6-mer frequency, TF over GST control).
